Assay results reported in PubChem BioAssay (EPA / NIEHS).
Results filed as inconclusive are left out. Active and inactive are the calls of the source. How the source made its calls: active means hit-call score of the fitted dose curve at least 0.9, where 1 is the maximum; inconclusive means response in the unintended direction; inactive means score below 0.9.

target: human RAR-related Orphan Receptor gamma (RORg), RORC (gene 6097) (UniProt P51449); assay: ATG_RORg_TRANS: Attagene TRANS-FACTORIAL HepG2 Assay for human RAR-related Orphan Receptor gamma (RORg) (AID 2283011);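 on AC50: potency for induction of reporter transcripts above DMSO so activators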
Sequence (P51449 whole entry, looked up): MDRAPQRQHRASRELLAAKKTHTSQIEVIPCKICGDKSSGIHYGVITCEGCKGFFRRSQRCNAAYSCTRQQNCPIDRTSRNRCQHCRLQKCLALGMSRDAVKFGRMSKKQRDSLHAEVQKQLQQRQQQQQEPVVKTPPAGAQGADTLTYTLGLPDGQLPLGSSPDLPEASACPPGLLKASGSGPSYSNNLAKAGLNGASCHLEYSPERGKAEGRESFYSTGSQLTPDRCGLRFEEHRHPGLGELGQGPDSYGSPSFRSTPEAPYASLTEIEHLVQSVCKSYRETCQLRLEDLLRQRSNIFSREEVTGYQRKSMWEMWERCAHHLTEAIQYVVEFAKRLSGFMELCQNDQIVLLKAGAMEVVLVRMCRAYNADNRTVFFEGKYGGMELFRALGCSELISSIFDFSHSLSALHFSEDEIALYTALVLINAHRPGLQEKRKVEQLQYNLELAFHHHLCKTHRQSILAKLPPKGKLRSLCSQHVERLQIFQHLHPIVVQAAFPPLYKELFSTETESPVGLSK
Protocol: ATG_TRANS is a cell-based, multiplexed-readout assay that uses HepG2, a human liver cell line, with measurements taken at 24 hours after chemical dosing in a 24-well plate.ATG_RORg_TRANS is one of 30 assay component(s) measured or calculated from the ATG_TRANS assay. It is designed to make measurements of mRNA induction, a form of inducible reporter, as detected with fluorescence intensity signals by Reverse transcription polymerase chain reaction (RT-PCR) and Capillary electrophoresis technology.Data from the assay component ATG_RORg_TRANS was analyzed into 1 assay endpoint. This assay endpoint, ATG_RORg_TRANS, was analyzed in the positive analysis fitting direction relative to DMSO as the negative control and baseline of activity. Using a type of inducible reporter, measures of mRNA for gain-of-signal activity can be used to understand the reporter gene at the transcription factor-level as they relate to the gene RORC. Furthermore, this assay endpoint can be referred to as a primary readout, because this assay has produced multiple assay endpoints where this one serves a reporter gene function. To generalize the intended target to other relatable targets, this assay endpoint is annotated to the nuclear receptor intended target family, where the subfamily is orphan.
Human liver HepG2 cells are transiently transfected with multiple reporter transcription units (MRTUs) in 6-well plates using FuGene 6 reagent (Roche; 3 ml FuGene/1 mg DNA). The MRTU constructs are regulated by a cis-regulating element (promoter). […] A major difference between the CIS and TRANS system is that in CIS activities of endogenous TFs are measured, whereas the TRANS assay evaluates changes in activities of exogenous, chimeric NR-Gal4 proteins. […] At the end of 24 hour incubation, total RNA was isolated using TriZol reagent (Invitrogen). The isolated RNA is then reverse-transcribed using oligo(dT) primer and Mo-MLV reverse transcriptase (Invitrogen) with DNAse I (Ambion) treatment for 30 min. The one-tenth of the produced cDNA was amplified by PCR using Taq DNA polymerase (Invitrogen) and two reporter sequence-specific primers. The PCR products were fluorescently labeled by primer extension with 6-arboxyfluorescein (6-FAM) 5'-labeled reporter sequence-specific primer (2 min at 95 C, 20 s at 68 C and 10 min at 72 C) and these products were digested with 5U of HpaI (New England Biolabs) for 2h at 37 C. The fragments were purified using Qiaquick PCR columns (Qiagen), analyzed on an ABI 3130xL genetic analyzer (Applied Biosystems) with peak positions identified by using a set of X-rhodamine (ROX)-labeled MapMarker1000 molecular weight standards (BioVentures). The raw capillary electrophoresis data was processed using Attagraph software (Attagene).

Structure (SMILES)	outcome	AC50
CC(C)(c1ccc(OCC2CO2)cc1)c1ccc(OCC2CO2)cc1 (stereo not given)	inactive	
CC12CC1(C)C(=O)N(c1cc(Cl)cc(Cl)c1)C2=O (stereo not given)	inactive	
BrCCBr	inactive	
OCc1ccco1	inactive	
NC(=O)O	inactive	
O=C1C(Cl)=C(Cl)C(=O)c2ccccc21	inactive	
Nc1ncc([N+](=O)[O-])s1	inactive	
CC(=O)C(Cl)C(=O)N(C)C (stereo not given)	inactive	
CC1CN1P(=O)(N1CC1C)N1CC1C (stereo not given)	inactive	
ClC(Cl)=C(Cl)C(Cl)=C(Cl)Cl	inactive	
CCc1ccccc1C	inactive	
CCC(C)c1cccc(C(C)CC)c1O (stereo not given)	inactive	
O=C(Cl)c1ccc(Cl)cc1	inactive	
CCCCCCCCSC(=O)Oc1cc(Cl)nnc1-c1ccccc1	inactive	
O=C(CCl)CCl		60.1 µM (active)
COP(=S)(OC)Oc1ccc(Sc2ccc(OP(=S)(OC)OC)cc2)cc1	inactive	
CCCCCCCCc1ccc(O)cc1	inactive	
O=P(O)(O)CN(CP(=O)(O)O)CP(=O)(O)O	inactive	
Nc1ccc(Cl)cc1C(=O)c1ccccc1	inactive	
O=c1[nH]c(=O)[nH]c(=O)[nH]1	inactive	

Structure (SMILES)	outcome	AC50
COP(=O)(OC)OC	inactive	
COS(=O)(=O)c1ccc(C)cc1	inactive	
COc1ccc(C=O)cc1	inactive	
O=C(O)C(Cl)(Cl)Cl	inactive	
O=C1CCCN1	inactive	
COc1ccc(C=O)cc1OC	inactive	
Cc1ccccc1N	inactive	
O=CC=O	inactive	
CN(CCCC(=O)c1cccnc1)N=O	inactive	
ClCCBr	inactive	
ClCC(Cl)CCl	inactive	
COc1ccc(OC)c(C=O)c1	inactive	
CCc1ccccc1N	inactive	
CCC1(c2ccc(N)cc2)CCC(=O)NC1=O (stereo not given)	inactive	
CC(C)(C)CC(C)(C)c1ccc(O)cc1	inactive	
CC(=[OH+])/C=C(/C)[O-].CC(=[OH+])/C=C(/C)[O-].CC(=[OH+])/C=C(/C)[O-].[Al]	inactive	
CCOP(=S)(OCC)SCSP(=S)(OCC)OCC	inactive	
CCOP(OCC)OCC	inactive	
CCCCC(CC)CO[N+](=O)[O-] (stereo not given)	inactive	
O=C(O)C(F)(F)C(F)(F)C(F)(F)C(F)(F)C(F)(F)C(F)(F)F	inactive	
